# Results: PubChem BioAssay AID720704 (The Scripps Research Institute Molecular Screening Center, 2013)
# The campaign covered roughly 370,000 compounds. About 660 (0.18%) were called active. The sample as a whole holds a higher share of actives than the screen did. Unmarked numbers belong to inactive results. Rule as the data show it: active = inhibition above about 11%; inactive = the rest.
# Target: 1-phosphatidylinositol 4,5-bisphosphate phosphodiesterase beta-3 (Homo sapiens) (UniProt Q01970)
# Sequence (Q01970 whole entry, looked up): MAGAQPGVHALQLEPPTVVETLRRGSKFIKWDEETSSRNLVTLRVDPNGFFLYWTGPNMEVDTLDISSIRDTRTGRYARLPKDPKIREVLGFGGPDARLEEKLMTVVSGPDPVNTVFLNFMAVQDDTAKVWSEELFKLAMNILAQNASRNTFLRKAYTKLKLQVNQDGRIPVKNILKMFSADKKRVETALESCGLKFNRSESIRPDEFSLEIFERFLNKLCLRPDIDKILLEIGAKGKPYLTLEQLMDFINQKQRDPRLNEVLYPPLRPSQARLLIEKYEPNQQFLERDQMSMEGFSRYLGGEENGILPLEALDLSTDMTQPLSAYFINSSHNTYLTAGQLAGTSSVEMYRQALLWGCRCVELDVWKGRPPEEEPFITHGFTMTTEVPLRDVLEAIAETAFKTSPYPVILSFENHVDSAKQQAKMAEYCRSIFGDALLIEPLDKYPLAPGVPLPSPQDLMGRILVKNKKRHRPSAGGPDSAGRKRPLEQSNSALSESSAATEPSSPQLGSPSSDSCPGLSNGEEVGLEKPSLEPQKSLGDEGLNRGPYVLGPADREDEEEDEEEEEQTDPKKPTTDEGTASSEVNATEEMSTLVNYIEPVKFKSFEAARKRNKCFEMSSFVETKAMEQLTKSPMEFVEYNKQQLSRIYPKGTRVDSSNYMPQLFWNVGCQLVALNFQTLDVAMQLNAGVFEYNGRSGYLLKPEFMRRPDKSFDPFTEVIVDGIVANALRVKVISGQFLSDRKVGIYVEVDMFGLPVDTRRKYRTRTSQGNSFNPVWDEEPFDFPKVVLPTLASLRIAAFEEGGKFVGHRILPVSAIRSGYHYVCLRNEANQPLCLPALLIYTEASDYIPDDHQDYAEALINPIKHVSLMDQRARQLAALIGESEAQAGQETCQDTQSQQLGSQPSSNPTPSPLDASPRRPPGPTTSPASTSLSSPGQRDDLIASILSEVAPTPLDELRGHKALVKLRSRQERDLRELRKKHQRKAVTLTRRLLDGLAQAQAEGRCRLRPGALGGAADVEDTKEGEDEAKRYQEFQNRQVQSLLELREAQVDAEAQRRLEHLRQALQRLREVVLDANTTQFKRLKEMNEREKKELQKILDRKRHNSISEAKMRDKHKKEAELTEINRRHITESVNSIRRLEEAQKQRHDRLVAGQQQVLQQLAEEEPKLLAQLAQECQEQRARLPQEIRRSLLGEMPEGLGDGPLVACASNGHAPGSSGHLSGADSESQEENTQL
# Test: phospholipase C beta3 enzyme inhibition – biochemical, fluorescence, primary screen (AID 720704);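 also: 0% = median of compound wells on plate and 100% = full blocker control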
# Settings: Purified PLC-beta3, fluorogenic substrate, at 12.2 µM, active compounds read high
row,Compound,inhibition
1,CCCCNC(=O)C1CCCNC1=O (stereo not given),1.97%
2,C=CC[C@@H](CC(=O)N[C@@H](CO)Cc1ccccc1)C(=O)NCCOC(=O)[C@@H](CC=C)CC(=O)OC(C)(C)C,2.47%
3,O=C(CN1CCN(C(=O)C2CCCO2)CC1)Nc1c(Cl)cccc1Cl (stereo not given),-2.62%
4,Cc1cc(NC(=O)[C@H](C)NC(=O)c2ccco2)ccc1Br,-1.12%
5,CC(=O)C12CC(C)=C(C)CC1CC1C3CCC4=CC(=O)CCC4(C)C3CCC12C (stereo not given),16.1% (active)
6,O=C1CCN(Cc2ccccc2)CCN1[C@H](CSc1ccccc1)c1ccccc1,-6.78%
7,Cc1ccc(C(=O)OCC(=O)Nc2ccc(Cl)cn2)cc1S(=O)(=O)N1CCOCC1,-6.74%
8,Cc1cc(NC(=O)CSCc2ccccc2C)no1,-0.65%
9,NC(=O)c1nnsc1-c1ccc(-c2snnc2C(N)=O)cc1,-6.22%
10,Cc1nc2nc(COc3ccccc3)[nH]n2c(=O)c1C,2.74%
11,CC(=O)n1cc([C@H]2C=C(C(=O)N3CCOCC3)O[C@@H](OCc3ccc(CO)cc3)C2)c2ccccc21,-5.02%
12,CC1CCN(S(=O)(=O)c2ccc(S(=O)(=O)NCc3cccnc3)cc2)CC1,-6.19%
13,Cc1cc(C)c(OCC(=O)N(Cc2cccs2)C2CCS(=O)(=O)C2)c(C)c1 (stereo not given),-6.39%
14,O=C(CNC(=O)c1ccccc1)OC(C(=O)Nc1cc([N+](=O)[O-])ccc1F)c1ccccc1 (stereo not given),-0.41%
15,COc1ccc([N+](=O)[O-])cc1N(CC(O)CN(CC(C)C)CC(C)C)S(=O)(=O)c1ccc(C)cc1 (stereo not given),-4.79%
16,O=C1CCC(C(=O)N2CCC(O)(c3ccccc3)CC2)CN1CCc1ccccc1 (stereo not given),-8.61%
17,COc1ccc(NC(=O)C[C@H]2C(=O)N(CCc3ccccc3)C[C@@H]2C)cc1,4.39%
18,CCC1CCCCN1C(=O)CSc1nc2c(c(=O)n1C)SC(C)C2 (stereo not given),-1.75%
19,O=C(NCc1ccco1)c1nn2cccnc2c1Cl,-10.8%
20,O=C(COc1ccc(Cl)cc1)N1CCN(c2cccc(C(F)(F)F)c2)CC1,13.8% (active)
21,Cc1nnc(SC(C)C(=O)Nc2ccc(S(=O)(=O)NC3CCCCC3)cc2)s1 (stereo not given),4.91%
22,C=CCSc1nc2c(c(=O)[nH]1)C(C(C)C)C(C#N)=C(N)O2 (stereo not given),-5.98%
23,CCOC(=O)c1cnc(-n2nc(C)cc2C)nc1NNc1cc(C)nc(-c2ccccc2)n1,1.49%
24,C=CCn1c(=O)n(C)c2c(=O)n(C)c(=O)n(C)c21,0.17%
25,COc1cc(OC)cc(C(=O)OCC(=O)Nc2sccc2C(N)=O)c1,-6.31%
